Test results: ChEMBL document CHEMBL3988442, “University of Dundee, Small-Polar-MMV Screening Library” (2021)
The whole screen tested about 48,000 compounds, of which about 13,000 (27%) showed an effect of 50% or more. The list shows a part of the results.

tested on: Wolbachia pipientis; assay: Anti-Wolbachia Cell-Based Screen; format: functional; design: scale not given: in the data most compounds retested in dose-response had high values; details: 5 µM

SMILES | Percent Effect
O=C(O)C(F)(F)F.O=C(O)C(F)(F)F.c1ccc(OC[C@]23COC[C@H]2CN(c2ncccn2)C3)nc1 | -14.79%
Cc1nccn1-c1cc(CNC(=O)C(C)(C)C)ccn1 | 9.207%
CCC(c1ccccc1)N1CCN(C(=O)c2cc(C(N)=O)c[nH]2)CC1 (stereo not given) | -8.4%
C1CCC(NCC2(N3CCOCC3)CCSC2)C1 (stereo not given) | -110.3%
Oc1cccc(CNCC2CCCO2)c1 (stereo not given) | 10.1%
C[C@@H]1CN(S(=O)(=O)N2CCCC2)CC[C@@]1(O)C1CCOCC1 | -9.489%
COc1ccc(CNCCc2ccn(-c3ccccc3)n2)cc1O | 7.82%
CCc1cnc(CNc2cccc3c2CCN(S(=O)(=O)CC)C3)o1 | -1.845%
CC1CCCN(Cc2ccc(OCc3nccn3C)cc2)C1 (stereo not given) | 64.75%
COc1ccc(-c2nnc(C(C)N3CCC4(CC3)OCCO4)o2)cc1 (stereo not given) | -10.61%
CN1CCCC1c1ccc(C(=O)N2CCc3ccccc3C2)s1 (stereo not given) | 10.54%
O=C(CCc1ccsc1)NS(=O)(=O)Cc1ccon1 | -50.57%
CC(C)Cc1nnc(SCC(=O)O)n1-c1ccc(F)cc1F | 1.309%
CN(CC(O)C1CC1)C(=O)c1ccc(-c2nc(C3CC3)n[nH]2)cc1 (stereo not given) | -1.161%
CC(NCc1ccccc1CN1CCCC1=O)c1ccc(C#N)cc1 (stereo not given) | -5.192%
Cc1nn(C)c(N(C)C)c1CNCc1cccc(CN(C)C(C)C)c1 | 4.552%
O=C(NCCc1nc(-c2cccnc2)no1)c1ccc(C2CCCO2)s1 (stereo not given) | 9.289%
CN(Cc1ccon1)C1CCN(c2cccc(-c3cscn3)c2)CC1 | -11.17%
Cc1nc(CN2CCCC(CCc3c(F)cccc3F)C2)c[nH]1 (stereo not given) | 27.92%
COCC(O)CN1CCC(=O)N(CC=C(C)C)Cc2ccccc21 (stereo not given) | 122.6%
CC(C)(C)Oc1ccncc1NCc1cscn1 | -14.11%
Cc1noc(CNC(=O)NCCc2ccc(Cl)cc2)n1 | -5.738%
CC(C)(O)C1CCN(C(=O)Nc2nc(-c3ccccc3)ns2)CC1 | 6.519%

SMILES | Percent Effect
CCN(Cc1ccc2c(c1)OCCO2)S(=O)(=O)N(C)C(C)C | -1.208%
CC(C)Cc1ncc2c(n1)CN(C(=O)Cn1c(=O)oc3ccccc31)C2 | -4.555%
CN(C)C[C@@H]1CN(C(=O)c2cc(F)ccc2F)C[C@@H]1CO | -6.942%
CCOc1ccnc(NCc2nc(C)cc(C(F)(F)F)n2)n1 | -1.038%
CC(C)(NS(C)(=O)=O)C(=O)NCc1cccc(Br)c1 | -10.37%
COc1ccccc1OCc1cc(C(=O)N2CC=CC2C(C)C)n[nH]1 (stereo not given) | -7.003%
COc1ccc(C2=CCN(C(=O)C3CCS(=O)(=O)C3)CC2)cc1 (stereo not given) | 136.7%
c1coc(-c2noc(CN3CC(n4cccn4)C3)n2)c1 | -9.344%
O=C(C1CCCCO1)N1CCc2ncnc(NCCO)c2CC1 (stereo not given) | -13.54%
CC(C)OCCC1CCCCN1S(N)(=O)=O (stereo not given) | 5.549%
Cn1nnc2c1C(COCC1CC1)CN(C(=O)[C@H]1CCCO1)C2 (stereo not given in full) | 10.79%
Cc1cc(C)n(-c2ccc(N3CCC(O)CC3)nc2)n1 | -17.54%
CN1Cc2ccccc2N(CC(O)C(F)(F)F)CCC1=O (stereo not given) | 95.04%
O=C(O)C(F)(F)F.O=C(c1cnccn1)N1CCOC2(CCN(Cc3ccsc3)CC2)C1 | -59.08%
c1ccc(Cc2noc(-c3ccc(NCC4CCCOC4)nc3)n2)cc1 (stereo not given) | 130.1%
CO[C@H]1CCN(S(=O)(=O)c2cn(C)cn2)[C@H]1Cc1ccccc1.O=C(O)C(F)(F)F | 1.513%
COCCCN1CC2(CCCCN2C(=O)C2CCCCC2)CC1=O (stereo not given) | -3.805%
Cc1nc(CN2CCCCC2CCc2cccs2)co1 (stereo not given) | 96.55%
CN(C)C(C(=O)N1CCN(CCn2cccc2)CC1)c1ccc(F)cc1 (stereo not given) | -11.45%
O=C(c1cccs1)N1CCC2(CC1)CC(Oc1ccccc1)CO2 (stereo not given) | 6.178%
Cc1cc(C2CCCN(Cc3ncc(C)o3)C2)n[nH]1 (stereo not given) | -4.273%
CN1CC(C(=O)NCCc2ccc3c(c2)OCCO3)CC1=O (stereo not given) | 92.09%
Nc1nc2c(c(NCc3nc(-c4ccncc4)n[nH]3)n1)CCCC2 | -1.758%

SMILES | Percent Effect
CC(=O)N1C[C@H]2CNC[C@@]2(C(=O)NCCOc2ccccc2F)C1 | -24.48%
CS(=O)(=O)CCC(=O)N1CCC(c2ccc(F)c(F)c2)CC1 | -5.239%
CCc1ccc(CN2CCC3(CC2)CNC(=O)CO3)o1.O=C(O)C(F)(F)F | -11.34%
Cc1cc(NC(=O)NCCc2ccc(S(N)(=O)=O)cc2)n(C)n1 | -16.74%
Cc1cccc(C(=O)Nc2ccc(OC3CCN(C)CC3)cc2)c1 | -4.145%
CC(=O)NCc1nnc2n1CCN(c1nc(C)nc3sccc13)CC2 | -5.354%
CC(C)(C)n1cc(CNc2ccc(CNS(C)(=O)=O)cc2)cn1 | 115%
CN(Cc1cccnc1)[C@@H]1CN(C(=O)c2ccno2)[C@@H]2CCCO[C@H]12.O=C(O)C(F)(F)F.O=C(O)C(F)(F)F | 103.3%
Cc1ccc(Oc2ncccc2CNC(=O)C2COC(=O)N2)c(F)c1F (stereo not given) | 65.92%
CN1CCC(CNC(=O)c2cccc(C(F)(F)F)c2)c2ccccc21 (stereo not given) | -15.52%
Cc1occc1C(=O)N1CCC2(CCN(Cc3nccs3)CC2)C1 | 13.46%
Cc1cn2c(n1)CCC(NC(=O)c1ccc(CS(C)(=O)=O)cc1)C2 (stereo not given) | 1.181%
c1ccc(-c2nc(CNC3CCc4ncnn4C3)no2)cc1 (stereo not given) | 109.8%
CCc1nc(NS(=O)(=O)c2cc(C)ccc2Br)no1 | -0.5408%
CC1(C)[C@H](Cc2cc(CN3CCCCC3)on2)C[C@@H]1NS(C)(=O)=O | -2.638%
CN1CCOC(C(=O)Nc2ccc3c(c2)nc(C2CC2)n3C)C1 (stereo not given) | -8.812%
Cc1cccc(C)c1OC1CCN(Cc2ccn(C)c(=O)c2)CC1 | 80.01%
Cc1ncc(CNCCO)c2cc(C(=O)c3ccc(Br)cc3)oc12.Cl | 215.6%
COc1ccccc1C(C)N1CCN(S(C)(=O)=O)CC1 (stereo not given) | -21.28%
C=C(C)COc1ccccc1NC(=O)N1CCOCC(CO)C1 (stereo not given) | -7.017%
CC(C)COCCCNC(=O)NCC(O)c1cccc(F)c1 (stereo not given) | 93.97%
Cc1ncsc1CCC(=O)N1CCN(CCn2cncn2)CC1 | -30.48%
CC(C)COC(C)C(=O)N1CCC(C)CC1 (stereo not given) | -15.15%

SMILES | Percent Effect
CCCn1ccnc1CN1C[C@@H](NC(C)=O)[C@H](c2ccc(C)cc2)C1 | -5.902%
CN(CCCNC(=O)Nc1ccc(C#N)cc1)CC(F)(F)F | 3.488%
Cn1nccc1CCC(=O)N1CCCC(Cc2cccnc2)C1 (stereo not given) | 92.49%
COc1ccccc1CCNS(=O)(=O)N1CCOCC1 | 112%
CCOc1ccc([C@@H]2N[C@H](c3nccs3)Cc3ccsc32)cc1OC | 113.5%
CNc1nc(C(=O)N2C[C@H]3CC[C@@H]2CN(S(C)(=O)=O)C3)cs1 | -0.32%
Cc1cc(CN2CCC(CNC(=O)c3noc4c3CCCC4)C2)[nH]n1 (stereo not given) | -1.453%
CC(=O)N1N=C(c2ccncc2)OC1C(=O)N(C)CCc1ccccc1 (stereo not given) | 108.6%
CC1CCc2nc(O)c(C(=O)NCCCN3CCN(C)CC3)cc2C1 (stereo not given) | -5.002%
CNC(=O)CN1CCOCC2(CCCN(Cc3ccsc3)C2)C1.O=C(O)C(F)(F)F.O=C(O)C(F)(F)F (stereo not given) | 99.42%
COc1nccnc1-c1cc(NC2CCNCC2)nc2[nH]ccc12 | -9.475%
CNc1cc(N2CCC(O)(CNC(=O)c3ccc(C)nc3)C2)ncn1 (stereo not given) | 87.58%
CCCc1nc(C)cc(N2CCC3(CCC(=O)N(CC4CC4)C3)CC2)n1 | 5.96%
CSc1ncccc1C(=O)N1CCC2(CC1)c1nc[nH]c1CCN2C | 9.792%
CCNc1ncc(C(=O)Nc2nnc(N3CCCCC3)[nH]2)s1 | 22.13%
O=C(c1[nH]nc(C2CC2)c1Cl)N1CCN(C2CC2)C(=O)C1 | -4.23%
O=C(NC1(c2cccc(F)c2)CCOCC1)c1cc[nH]n1 | -5.45%
Cc1cc(-c2cnc(NC3CCCC3)nc2-c2ccco2)on1 | 111.9%
CCc1cc(N[C@@H]2C[C@H]3CC[C@@H]2C3)n2nccc2n1 | 3.761%
CCS(=O)(=O)Nc1ccc2c(c1)OCC(C)(C)C(=O)N2C | 121.3%
O=C(O)C(F)(F)F.O=C1[C@H]2CN(c3ncccn3)C[C@H]2CN1Cc1ccncc1 | 3.817%
